Experimental data reported in article PMC5540273 (PLoS ONE, 2017).

Experiments:
Settings in all cases: concentration: 1 μM, replicates: in singlicate; n = 1
MAP4K2 = system: MAP4K2
MAP4K3 = system: MAP4K3
MAP4K4 = system: MAP4K4
MAP4K5 = system: MAP4K5
MAPKAPK2 = system: MAPKAPK2
MAPKAPK5 = system: MAPKAPK5
MARK1 = system: MARK1
MARK2 = system: MARK2
MARK3 = system: MARK3
MARK4 = system: MARK4
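Note: KINOMEscan kinase panel screen.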

COc1ccc(Nc2nccc(N3CCC(NC(=O)C(C)c4ccc(Cl)cc4)CC3)n2)cc1 (centres unmarked) [GSK1379812]
%Inh (MAP4K2): 0%
%Inh (MAP4K3): 0%
%Inh (MAP4K4): 3%
%Inh (MAP4K5): 0%
%Inh (MAPKAPK2): 6%
%Inh (MAPKAPK5): 0%
%Inh (MARK1): 15%
%Inh (MARK2): 19%
%Inh (MARK3): 0%
%Inh (MARK4): 22%

Cc1ccc(-c2nc(Nc3ccncc3)c3ccccc3n2)s1 [GSK189015]
%Inh (MAP4K2): 0%
%Inh (MAP4K3): 19%
%Inh (MAP4K4): 23%
%Inh (MAP4K5): 15%
%Inh (MAPKAPK2): 25%
%Inh (MAPKAPK5): 0%
%Inh (MARK1): 7%
%Inh (MARK2): 0%
%Inh (MARK3): 22%
%Inh (MARK4): 13%

Fc1ccc(-c2nc[nH]c2-c2ccncc2)cc1 [SB-217360]
%Inh (MAP4K2): 0%
%Inh (MAP4K3): 2%
%Inh (MAP4K4): 10%
%Inh (MAP4K5): 0%
%Inh (MAPKAPK2): 0%
%Inh (MAPKAPK5): 0%
%Inh (MARK1): 12%
%Inh (MARK2): 4%
%Inh (MARK3): 0%
%Inh (MARK4): 30%

CC(=O)c1c(C)c2cnc(Nc3ccc(N4CCNCC4)cn3)nc2n(C2CCCC2)c1=O
%Inh (MAP4K2): 0%
%Inh (MAP4K3): 17%
%Inh (MAP4K4): 0%
%Inh (MAP4K5): 0%
%Inh (MAPKAPK2): 0%
%Inh (MAPKAPK5): 0%
%Inh (MARK1): 6%
%Inh (MARK2): 0%
%Inh (MARK3): 0%
%Inh (MARK4): 13%

CNCc1ccc2nc(NC(=O)c3ccc(C(C)(C)C)cc3)cn2c1
%Inh (MAP4K2): 22%
%Inh (MAP4K3): 0%
%Inh (MAP4K4): 0%
%Inh (MAP4K5): 0%
%Inh (MAPKAPK2): 0%
%Inh (MAPKAPK5): 5%
%Inh (MARK1): 0%
%Inh (MARK2): 0%
%Inh (MARK3): 9%
%Inh (MARK4): 4%

O=C1NC(=O)C(c2ccc(Cl)cc2)=C1Nc1ccc(O)cc1 [SB-340867]
%Inh (MAP4K2): 0%
%Inh (MAP4K3): 0%
%Inh (MAP4K4): 0%
%Inh (MAP4K5): 0%
%Inh (MAPKAPK2): 8%
%Inh (MAPKAPK5): 0%
%Inh (MARK1): 0%
%Inh (MARK2): 1%
%Inh (MARK3): 20%
%Inh (MARK4): 0%

Cc1ccc(NC(=O)Nc2ccccc2)cc1-c1ccc(C(=O)Nc2ccncc2)cc1 [GSK1398471]
%Inh (MAP4K2): 0%
%Inh (MAP4K3): 2%
%Inh (MAP4K4): 1%
%Inh (MAP4K5): 0%
%Inh (MAPKAPK2): 1%
%Inh (MAPKAPK5): 0%
%Inh (MARK1): 0%
%Inh (MARK2): 1%
%Inh (MARK3): 45%
%Inh (MARK4): 0%

Nc1nccc(-c2c(-c3ccc(F)cc3)ncn2C2CCN(Cc3ccccc3)CC2)n1 [SB-219980]
%Inh (MAP4K2): 19%
%Inh (MAP4K3): 16%
%Inh (MAP4K4): 10%
%Inh (MAP4K5): 73%
%Inh (MAPKAPK2): 0%
%Inh (MAPKAPK5): 0%
%Inh (MARK1): 5%
%Inh (MARK2): 1%
%Inh (MARK3): 0%
%Inh (MARK4): 1%

CC(=O)c1c(C)c2cnc(Nc3ccn(C)n3)nc2n(C2CCCC2)c1=O
%Inh (MAP4K2): 0%
%Inh (MAP4K3): 24%
%Inh (MAP4K4): 0%
%Inh (MAP4K5): 0%
%Inh (MAPKAPK2): 0%
%Inh (MAPKAPK5): 0%
%Inh (MARK1): 0%
%Inh (MARK2): 0%
%Inh (MARK3): 12%
%Inh (MARK4): 0%

Fc1ccc(-c2nn3cccc(F)c3c2-c2ccncc2)cc1 [GW475620]
%Inh (MAP4K2): 0%
%Inh (MAP4K3): 10%
%Inh (MAP4K4): 47%
%Inh (MAP4K5): 24%
%Inh (MAPKAPK2): 29%
%Inh (MAPKAPK5): 0%
%Inh (MARK1): 1%
%Inh (MARK2): 0%
%Inh (MARK3): 0%
%Inh (MARK4): 4%

CC(C)c1ccc(O)cc1Nc1ccnc2ccc(C(F)(F)F)cc12 [GW482059]
%Inh (MAP4K2): 0%
%Inh (MAP4K3): 0%
%Inh (MAP4K4): 26%
%Inh (MAP4K5): 37%
%Inh (MAPKAPK2): 16%
%Inh (MAPKAPK5): 0%
%Inh (MARK1): 0%
%Inh (MARK2): 0%
%Inh (MARK3): 0%
%Inh (MARK4): 6%

CNc1nc(-c2ccc3c(N)n[nH]c3c2)cc(N2C[C@@H](C(=O)Nc3ccccc3)CC[C@H]2C)n1 [GSK2298859]
%Inh (MAP4K2): 0%
%Inh (MAP4K3): 0%
%Inh (MAP4K4): 6%
%Inh (MAP4K5): 0%
%Inh (MAPKAPK2): 0%
%Inh (MAPKAPK5): 0%
%Inh (MARK1): 0%
%Inh (MARK2): 0%
%Inh (MARK3): 0%
%Inh (MARK4): 11%

Cc1ccccc1Cn1ccn2c(=O)cc(N3CCOCC3)nc12 [GSK2269905]
%Inh (MAP4K2): 0%
%Inh (MAP4K3): 0%
%Inh (MAP4K4): 0%
%Inh (MAP4K5): 0%
%Inh (MAPKAPK2): 19%
%Inh (MAPKAPK5): 0%
%Inh (MARK1): 99.2%
%Inh (MARK2): 0%
%Inh (MARK3): 0%
%Inh (MARK4): 96.6%

Cn1cncc1C(=O)NC1CCN(c2ccnc(Nc3ccc(F)cc3)n2)C1 (centres unmarked) [GSK1379717]
%Inh (MAP4K2): 0%
%Inh (MAP4K3): 0%
%Inh (MAP4K4): 7%
%Inh (MAP4K5): 30%
%Inh (MAPKAPK2): 4%
%Inh (MAPKAPK5): 0%
%Inh (MARK1): 0%
%Inh (MARK2): 0%
%Inh (MARK3): 0%
%Inh (MARK4): 0%

Nc1ncnc2occ(-c3ccc4c(c3)CCN4C(=O)Cc3cc(F)ccc3F)c12 [GSK2645446]
%Inh (MAP4K2): 0%
%Inh (MAP4K3): 35%
%Inh (MAP4K4): 0%
%Inh (MAP4K5): 11%
%Inh (MAPKAPK2): 11%
%Inh (MAPKAPK5): 0%
%Inh (MARK1): 0%
%Inh (MARK2): 0%
%Inh (MARK3): 0%
%Inh (MARK4): 0%

Cc1ccc(NC(=O)Nc2ccc(Cl)c(C(F)(F)F)c2)cc1-c1ccc(C(=O)Nc2ccncc2)cc1 [GSK1398470]
%Inh (MAP4K2): 0%
%Inh (MAP4K3): 8%
%Inh (MAP4K4): 29%
%Inh (MAP4K5): 12%
%Inh (MAPKAPK2): 7%
%Inh (MAPKAPK5): 0%
%Inh (MARK1): 0%
%Inh (MARK2): 13%
%Inh (MARK3): 8%
%Inh (MARK4): 0%

O=C(Nc1n[nH]c2nc(-c3cccs3)c(Br)cc12)C1CCCC1 [SB-743341]
%Inh (MAP4K2): 0%
%Inh (MAP4K3): 0%
%Inh (MAP4K4): 0%
%Inh (MAP4K5): 0%
%Inh (MAPKAPK2): 5%
%Inh (MAPKAPK5): 17%
%Inh (MARK1): 22%
%Inh (MARK2): 8%
%Inh (MARK3): 2%
%Inh (MARK4): 19%
